The text below walks through data of PubChem BioAssay (EPA / NIEHS).

Active and inactive are the calls of the source. How the source made its calls: active means hit-call score of the fitted dose curve at least 0.9, where 1 is the maximum; inactive means score below 0.9.

Common to all, as to settings: mRNA level, 48 h; actives raise or lower the signal
Read-out in experiment [1]: DNA damage-inducible transcript 3 (DDIT3), DDIT3 (gene 1649)
In words: LTEA_HepaRG_DDIT3: Life Technologies and Expression Analysis (LTEA) Assay for DNA damage-inducible transcript 3 (DDIT3) using HepaRG (AID 2283488). The gist of the method: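 Eight-point concentration-response (100 uM highest, half-log dilutions) in HepaRG, 48 h, duplicate wells. Endpoint: qRT-PCR mRNA, normalized (ACTB, GAPDH, POLR2A), bidirectional fitting with DMSO as baseline.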

Read-out in experiment [2]: Pro-epidermal growth factor (Homo sapiens) (UniProt P01133)
In words: LTEA_HepaRG_EGF: Life Technologies and Expression Analysis (LTEA) Assay for Epidermal growth factor (EGF) using HepaRG (AID 2283489). The method, boiled down: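 qRT-PCR readout of EGF transcript after 48 h chemical exposure of HepaRG cells; eight concentrations from 100 uM down in half-log steps, duplicate wells, 0.5% DMSO vehicle. Bidirectional curve fitting against DMSO baseline.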

Read-out in experiment [3]: Early growth response protein 1 (EGR1) transcription factor, EGR1 (gene 1958)
In words: LTEA_HepaRG_EGR1: Life Technologies and Expression Analysis (LTEA) Assay for Early growth response protein 1 (EGR1) transcription factor using HepaRG (AID 2283490). The gist of the method: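 HepaRG, 48 h exposure, 8-pt half-log series from 100 uM, 0.5% DMSO vehicle; EGR1 transcript by TaqMan qRT-PCR (Fluidigm array), housekeeping-normalized; bidirectional fit relative to DMSO baseline.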

Read-out in experiment [4]: Ezrin (EZR), EZR (gene 7430)
Put plainly: LTEA_HepaRG_EZR: Life Technologies and Expression Analysis (LTEA) Assay for Ezrin (EZR) using HepaRG (AID 2283491). The method, boiled down: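 Read-out is EZR transcript level by qRT-PCR, normalized to three housekeeping genes and fitted bidirectionally against the DMSO control. Human HepaRG cells received test chemicals for 48 h at eight half-log concentrations up to 100 uM in 0.5% DMSO.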

Read-out in experiment [5]: Cytochrome P450 3A7 (Homo sapiens) (UniProt P24462)
Put plainly: LTEA_HepaRG_CYP3A7: Life Technologies and Expression Analysis (LTEA) Assay for CYP3A7 using HepaRG (AID 2283492). The method, boiled down:
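CYP3A7 transcript levels were read by TaqMan qRT-PCR on Fluidigm arrays after 48 h chemical exposure of human HepaRG cells, with housekeeping-gene normalisation. Eight half-log concentrations up to 100 uM in 0.5% DMSO were tested in duplicate.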

Read-out in experiment [6]: CYP3A5 (gene 1577)
In words: LTEA_HepaRG_CYP3A5: Life Technologies and Expression Analysis (LTEA) Assay for CYP3A5 using HepaRG (AID 2283493). The method, boiled down:
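Readout was CYP3A5 mRNA by qRT-PCR. HepaRG cultures were exposed for 48 h in serum-free induction medium to chemicals at up to 100 uM, and responses were fitted in both directions relative to DMSO vehicle.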

Read-out in experiment [7]: Fatty Acid-Binding Protein 1 (FABP1), FABP1 (gene 2168)
In words: LTEA_HepaRG_FABP1: Life Technologies and Expression Analysis (LTEA) Assay for Fatty Acid-Binding Protein 1 (FABP1) using HepaRG (AID 2283494). The method, boiled down: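 qRT-PCR readout of FABP1 transcript (normalized to three housekeeping genes) after 48 h chemical exposure of HepaRG cells; eight concentrations, half-log steps, max 100 uM, 0.5% DMSO vehicle; gain or loss fitted relative to DMSO baseline.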

Read-out in experiment [8]: Cytochrome P450 4A22 (Homo sapiens) (UniProt Q5TCH4)
In words: LTEA_HepaRG_CYP4A22: Life Technologies and Expression Analysis (LTEA) Assay for Cytochrome P450 4A22 (CYP4A22) using HepaRG (AID 2283495). The method, boiled down:
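HepaRG, 48 h post-plating -> serum-free induction medium; dosed 48 h, duplicate, 8 conc. (100 uM top, half-log), 0.5% DMSO. Readout: CYP4A22 mRNA by qRT-PCR, ACTB/GAPDH/POLR2A normalization; gain/loss fit relative to DMSO.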

Read-out in experiment [9]: Cytochrome P450 7A1 (Homo sapiens) (UniProt P22680)
Put plainly: LTEA_HepaRG_CYP7A1: Life Technologies and Expression Analysis (LTEA) Assay for Cytochrome P450 7A1 (CYP7A1) using HepaRG (AID 2283496). The method, boiled down:
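Using 0.5% DMSO as vehicle and baseline, chemicals were tested in duplicate over an 8-point range from 100 uM on HepaRG cells for 48 h; qRT-PCR signals were normalised to ACTB, GAPDH and POLR2A.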

Read-out in experiment [10]: Glutathione S-Transferase (GSTA2), GSTA2 (gene 2939)
In words: LTEA_HepaRG_GSTA2: Life Technologies and Expression Analysis (LTEA) Assay for Glutathione S-Transferase (GSTA2) using HepaRG (AID 2283497). The method, boiled down:
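qRT-PCR readout of GSTA2 transcript, normalized to three housekeeping genes, fitted bidirectionally against 0.5% DMSO baseline. Differentiated HepaRG cells received compound for 48 h at 8 concentrations (top 100 uM, half-log steps).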

Read-out in experiment [11]: Glutamate-cysteine ligase catalytic (GCLC), GCLC (gene 2729)
In words: LTEA_HepaRG_GCLC: Life Technologies and Expression Analysis (LTEA) Assay for Glutamate-cysteine ligase catalytic (GCLC) using HepaRG (AID 2283498). The gist of the method: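 HepaRG, 48 h exposure, 8-pt half-log series from 100 uM, 0.5% DMSO vehicle; TaqMan qRT-PCR for GCLC mRNA, housekeeping-normalized; bidirectional curve fit vs DMSO baseline.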

Read-out in experiment [12]: growth arrest and DNA damage 45 (GADD45G), GADD45G (gene 10912)
In words: LTEA_HepaRG_GADD45G: Life Technologies and Expression Analysis (LTEA) Assay for growth arrest and DNA damage 45 (GADD45G) using HepaRG (AID 2283499). The gist of the method: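 HepaRG, 48 h exposure, top 100 uM, half-log 8-point series, 0.5% DMSO vehicle, duplicates. Readout: GADD45G transcript by qRT-PCR (Fluidigm array), housekeeping-normalised (ACTB/GAPDH/POLR2A). Bidirectional curve fit vs DMSO baseline.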

Read-out in experiment [13]: Glutamate-cysteine ligase regulatory (GCLM), GCLM (gene 2730)
Put plainly: LTEA_HepaRG_GCLM: Life Technologies and Expression Analysis (LTEA) Assay for Glutamate-cysteine ligase regulatory (GCLM) using HepaRG (AID 2283500). The method, boiled down: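 In this multiplexed HepaRG gene-expression assay, GCLM mRNA change after 48 h treatment (8 concentrations, max 100 uM) was scored against DMSO by bidirectional curve fitting.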

Read-out in experiment [14]: Glutathione S-transferase M3 (GSTM3), GSTM3 (gene 2947)
In words: LTEA_HepaRG_GSTM3: Life Technologies and Expression Analysis (LTEA) Assay for Glutathione S-transferase M3 (GSTM3) using HepaRG (AID 2283501). The gist of the method: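 qRT-PCR read-out of GSTM3 transcript, normalized to three housekeeping genes, from human HepaRG cells after 48 h chemical exposure. Eight-point half-log series, top 100 uM, 0.5% DMSO vehicle; gain or loss fitted relative to DMSO baseline.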

Read-out in experiment [15]: Heat shock 70 kDa protein 1 (HSPA1A), gene 3303
Put plainly: LTEA_HepaRG_HSPA1A: Life Technologies and Expression Analysis (LTEA) Assay for Heat shock 70 kDa protein 1 (HSPA1A) using HepaRG (AID 2283502). The gist of the method:
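An oxidative-stress marker readout: HepaRG cells treated 48 h in duplicate with an eight-point series (highest 100 uM) had HSPA1A mRNA quantified by TaqMan qRT-PCR. Activity was fitted in both directions using 0.5% DMSO as baseline.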

Read-out in experiment [16]: Hypoxia-inducible factor 1-alpha (Homo sapiens) (UniProt Q16665)
Put plainly: LTEA_HepaRG_HIF1A: Life Technologies and Expression Analysis (LTEA) Assay for Hypoxia-inducible factor 1 (HIF1A) Trancription factor using HepaRG (AID 2283503).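 Further: HIF1A transcript by TaqMan qRT-PCR normalized to ACTB GAPDH and POLR2A.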 The method, boiled down:
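Gain- or loss-of-signal HIF1A mRNA changes are fitted against a DMSO baseline. HepaRG cultures receive eight concentrations, highest 100 uM, for 48 h in serum-free induction medium with 0.5% DMSO.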

Read-out in experiment [17]: 3-Hydroxy-3-Methylglutaryl-CoA Synthase 2 (HMGCS2), HMGCS2 (gene 3158)
In words: LTEA_HepaRG_HMGCS2: Life Technologies and Expression Analysis (LTEA) Assay for 3-Hydroxy-3-Methylglutaryl-CoA Synthase 2 (HMGCS2) using HepaRG (AID 2283504). The method, boiled down:
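qRT-PCR read-out of HMGCS2 transcript, normalised to three housekeeping genes, in HepaRG cells after 48 h chemical exposure. Eight-point curves from 100 uM, half-log dilutions, 0.5% DMSO vehicle; gain or loss fitted relative to DMSO baseline.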

Read-out in experiment [18]: Insulin Like Growth Factor 1 (IGF1), IGF1 (gene 3479)
In words: LTEA_HepaRG_IGF1: Life Technologies and Expression Analysis (LTEA) Assay for Insulin Like Growth Factor 1 (IGF1) using HepaRG (AID 2283506). The gist of the method:
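Endpoint: IGF1 mRNA change by qRT-PCR, housekeeping-normalized, fitted bidirectionally relative to 0.5% DMSO vehicle. Human HepaRG cells were treated 48 h in serum-free induction medium, eight half-log concentrations topping at 100 uM.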

Read-out in experiment [19]: Intercellular Adhesion Molecule 1 (ICAM1), ICAM1 (gene 3383)
In words: LTEA_HepaRG_ICAM1: Life Technologies and Expression Analysis (LTEA) Assay for Intercellular Adhesion Molecule 1 (ICAM1) using HepaRG (AID 2283507). The gist of the method:
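HepaRG, 48 h exposure, 8-pt half-log series from 100 uM, 0.5% DMSO vehicle, duplicates. Readout: TaqMan qRT-PCR mRNA, housekeeping-normalized (ACTB/GAPDH/POLR2A). Bidirectional curve fit vs DMSO baseline.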

Read-out in experiment [20]: HGF (gene 3082)
Put plainly: LTEA_HepaRG_HGF: Life Technologies and Expression Analysis (LTEA) Assay for Hepatocyte Growth Facto (HGF) using HepaRG (AID 2283505). The gist of the method: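 HepaRG, 48 h dosing, 8-pt half-log series from 100 uM in 0.5% DMSO, duplicates. Readout: TaqMan qRT-PCR of HGF mRNA, housekeeping-normalized; bidirectional curve fit vs DMSO baseline.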

Chain of Cytochrome P450 3A7 (Homo sapiens) (P24462 whole entry, looked up): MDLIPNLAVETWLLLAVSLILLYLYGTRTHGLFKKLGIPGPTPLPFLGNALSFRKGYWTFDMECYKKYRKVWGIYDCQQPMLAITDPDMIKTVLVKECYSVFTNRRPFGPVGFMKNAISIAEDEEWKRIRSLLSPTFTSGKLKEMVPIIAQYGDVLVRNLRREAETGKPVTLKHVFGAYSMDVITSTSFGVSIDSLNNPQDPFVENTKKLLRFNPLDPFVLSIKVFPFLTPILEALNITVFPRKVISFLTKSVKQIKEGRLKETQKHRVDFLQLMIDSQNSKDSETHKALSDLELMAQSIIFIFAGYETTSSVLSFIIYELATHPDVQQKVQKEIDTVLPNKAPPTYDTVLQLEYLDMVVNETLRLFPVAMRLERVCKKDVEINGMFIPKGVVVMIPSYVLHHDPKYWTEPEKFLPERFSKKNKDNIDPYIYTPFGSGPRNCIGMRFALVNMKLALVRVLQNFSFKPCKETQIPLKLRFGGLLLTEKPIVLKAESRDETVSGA
Chain of Hypoxia-inducible factor 1-alpha (Homo sapiens) (Q16665 whole entry, looked up): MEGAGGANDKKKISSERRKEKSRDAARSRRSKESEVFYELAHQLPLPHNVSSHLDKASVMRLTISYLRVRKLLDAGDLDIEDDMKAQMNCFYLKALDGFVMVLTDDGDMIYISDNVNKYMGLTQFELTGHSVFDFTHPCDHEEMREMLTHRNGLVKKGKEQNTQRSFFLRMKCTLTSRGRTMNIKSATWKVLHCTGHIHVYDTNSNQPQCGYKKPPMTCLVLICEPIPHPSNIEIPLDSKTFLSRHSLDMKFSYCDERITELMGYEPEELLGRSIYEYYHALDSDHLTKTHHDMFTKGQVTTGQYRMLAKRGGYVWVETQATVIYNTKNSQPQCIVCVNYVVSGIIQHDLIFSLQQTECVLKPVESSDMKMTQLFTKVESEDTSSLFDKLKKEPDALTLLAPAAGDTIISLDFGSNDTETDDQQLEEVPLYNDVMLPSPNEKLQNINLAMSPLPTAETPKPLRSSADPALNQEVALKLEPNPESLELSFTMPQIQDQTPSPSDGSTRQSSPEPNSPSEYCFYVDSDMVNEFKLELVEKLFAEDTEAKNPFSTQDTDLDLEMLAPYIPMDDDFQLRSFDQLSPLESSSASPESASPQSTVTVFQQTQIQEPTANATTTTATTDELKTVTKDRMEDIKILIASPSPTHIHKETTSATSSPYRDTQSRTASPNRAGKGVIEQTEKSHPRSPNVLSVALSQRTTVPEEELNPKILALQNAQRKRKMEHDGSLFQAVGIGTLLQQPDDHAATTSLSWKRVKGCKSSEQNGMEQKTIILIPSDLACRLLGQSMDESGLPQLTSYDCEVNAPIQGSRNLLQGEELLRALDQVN

As to `CCOC(=O)C(O)(c1ccc(Cl)cc1)c1ccc(Cl)cc1`, the call in [1], in experiment [2], in experiment [3], in experiment [4], in experiment [6] and in experiment [7] was inactive. In addition, the compound was classed as inactive in experiment [9], in experiment [10], in [11], in experiment [12], in experiment [13] and in experiment [14]. Further, the result in experiment [15], in experiment [16], in [17], in experiment [18] and in experiment [19] was inactive. Further, the AC50 in experiment [5] and in [8] was 50 µM (active) in each case.
On to `C[C@]12CCC(=O)C=C1CC[C@@H]1[C@@H]2CC[C@]2(C)C(=O)CC[C@@H]12`, for which the call in [1], in [2], in [3], in experiment [4], in experiment [5] and in [10] was inactive. The compound was classed as inactive in experiment [11], in experiment [13], in [15], in experiment [17], in experiment [20] and in experiment [19]. Besides, the AC50 in experiment [6] was 50 µM (active); in experiment [7], 12.5 µM (active); in experiment [8] it was 72.7 µM (active); in experiment [9] it was 4.69 µM (active); in experiment [18], 50 µM (active).
For the compound `CCCN(CCC)N=O`, the result in experiment [1], in experiment [2], in experiment [3], in experiment [4], in experiment [5] and in experiment [6] was inactive. Also, the result in experiment [7], in experiment [8], in experiment [9], in [10], in [11] and in experiment [12] was inactive. Moreover, the outcome in [13], in experiment [15], in experiment [16], in experiment [17], in [18] and in [19] was inactive.
Take `ClC(Cl)=C(c1ccc(Cl)cc1)c1ccc(Cl)cc1`: the compound was classed as inactive in experiment [1], in [2], in experiment [3], in [4], in experiment [6] and in experiment [8]. For the same compound, the outcome in experiment [9], in experiment [10], in experiment [11], in [12], in experiment [13] and in experiment [15] was inactive. For the same compound, the call in [16] and in experiment [19] was inactive. The AC50 is 8.96 µM (active) in [5], 50 µM (active) in experiment [7] and 50 µM (active) in experiment [18].
For the compound `Cc1cccc([N+](=O)[O-])c1`, the compound was called inactive in experiment [1], in experiment [3], in experiment [4], in experiment [5], in experiment [6] and in [7]. Moreover, the call in [10], in experiment [11], in experiment [12], in experiment [13], in [15] and in experiment [16] was inactive. Moreover, the compound was classed as inactive in experiment [17], in experiment [20], in experiment [18] and in [19].
Turning to `Cc1ccccc1O`, the result in experiment [1], in [2], in experiment [3], in [4], in experiment [5] and in [6] was inactive. Besides, the compound was classed as inactive in experiment [7], in [8], in [9], in [10], in [11] and in experiment [12]. Besides, the result in experiment [13], in [15], in experiment [16], in experiment [17], in experiment [18] and in experiment [19] was inactive.
